NTMT1 inh – inhibitors of human N-terminal methyltransferase NTMT1 | actives 2.5% (n = 59,000) | Q9BV86 | NTMT1 MTase-Glo SAH luminescence, purified enzyme | Potency, µM (series often up to 114 µM), usual class: inhibitors | AID 1645870; note: nearly all actives have a fitted effect of over 65% in size
GPR32 ag – activates human resolvin D1 receptor GPR32 | O75388 | CHO-K1 GPR32 beta-arrestin PathHunter luminescence, 90 min; zero percent set by DMSO-only wells | activation, % at 76.9 µM | actives 2.5% (n = 48,000) | AID 1346428;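 active = activation of at least 60% and not above a set upper limit, about 1 call in 100 departs from these limits; inconclusive = activation of 40% to 60%, or above that upper limit; inactive = activation under 40%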
Target sequence (O75388 whole entry, looked up): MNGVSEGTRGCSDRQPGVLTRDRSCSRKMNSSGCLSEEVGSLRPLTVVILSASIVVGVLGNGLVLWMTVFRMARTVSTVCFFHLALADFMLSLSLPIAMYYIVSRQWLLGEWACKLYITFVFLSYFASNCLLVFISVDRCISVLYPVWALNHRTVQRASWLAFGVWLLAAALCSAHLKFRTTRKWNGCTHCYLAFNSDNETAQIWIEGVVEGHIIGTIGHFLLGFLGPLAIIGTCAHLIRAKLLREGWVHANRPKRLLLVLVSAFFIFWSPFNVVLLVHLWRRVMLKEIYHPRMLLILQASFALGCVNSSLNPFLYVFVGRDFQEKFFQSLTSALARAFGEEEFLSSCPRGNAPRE
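Cells are plated overnight, treated with compounds in DMSO for 90 minutes at 37 °C, and developed with PathHunter detection reagent for 1 hour before luminescence is read; signal reflects beta-arrestin binding to GPR32 in engineered CHO-K1 cells.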
SKOV3 invasion – blocks SKOV3ip1 adhesion and invasion in omental model | SKOV3ip1-GFP adhesion/invasion on 3D omental model, fluorescence | Potency, µM (series often up to 45.8 µM), usual class: inhibitors | actives 0.1% (n = 46,000) | AID 1963576; note: nearly all actives have a fitted effect of over 65% in size
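Primary human omental fibroblast/mesothelial 3D culture pre-formed 48 h. SKOV3ip1-GFP cells added with compounds (0.36-46 umol/L), incubated 2 h RT/16 h 37 C, fixed; GFP cells quantified at 488/509 nm.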
HTT-AS act – activates huntingtin-antisense promoter activity. HEK293 HTT-AS promoter firefly luciferase reporter, 24 h; response scale: percent change from vehicle, -100% = no light. Potency, µM (top dose mostly 57.5 µM), hits mostly activators. AID 1508624. actives 0.24% (n = 48,000); note: nearly all actives have a fitted effect of over 55% in size
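HEK293 Fluc reporter, 2,500 cells/well, 24 h pre-culture; cpds up to 57.5 uM final, 24 h 37 degrees C; Dual-Glo, 10 min RT; normalized vehicle = 0%, zero RLU = -100%.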
HTT promoter inh – inhibits huntingtin promoter activity; HEK293 HTT promoter firefly luciferase reporter, 24 h; Potency, µM (top dose mostly 57.5 µM), usual class: inhibitors; actives 0.93% (n = 48,000); AID 1508623; note: nearly all actives have a fitted effect of over 50% in size
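HEK293 Fluc reporter, 2,500 cells/well, 24 h pre-culture; cpds up to 57.5 uM final, 24 h 37 degrees C; Dual-Glo, 10 min RT; normalized vehicle = 0%, zero RLU = -100%.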
A number is an active result; n = inactive; u = inconclusive; x = no result shown; ! = repeats disagree; [ ] = another dose, or the depositor's remark. Compounds with a hit are over-represented: about 4.5% of the library has one in this group of screens. Unless noted, calls come from the whole dose curve; as a rule, active = well fitted curve in the direction sought with a large enough effect; inconclusive = small, poorly fitted or top-dose-only effect, or another doubt; inactive = no such curve, though single readings can be large; an effect the other way counts as inactive or inconclusive.

SMILES	NTMT1 inh	GPR32 ag	SKOV3 invasion	HTT-AS act	HTT promoter inh
O=S(=O)(NCc1ccc(F)cc1)c1ccc2[nH]c3c(c2c1)CCCC3	u	118	n	n	n
CCC12CN3CC(C)(CN(C1)C3c1c[nH]c3ccc(OC)cc13)C2=O (stereo not given)	n	n	n	n	n
CCOC(=O)C1CCCN(C(=O)c2ccc3c(c2)N(Cc2ccc(Cl)cc2)C(=O)c2ccccc2S3=O)C1 (stereo not given)	n	n	n	n	n
Cc1cccc(C)c1OCC(=O)Nc1c(C(=O)c2ccccc2)oc2ccccc12	n	n	10µM	n	n
Cc1ccc(Cn2ccn(CC(=O)Nc3ccccc3C(F)(F)F)c(=O)c2=O)cc1	n	n	n	n	n
O=C(NCC1CCCO1)c1c[nH]c2ccc(S(=O)(=O)Nc3ccc(F)cc3F)cc2c1=O (stereo not given)	n	n	n	n	n
O=C(CN1C(=O)COc2ccc(S(=O)(=O)NC3CCCC3)cc21)Nc1ccc(Cl)cc1	u	104	n	n	n
CCOc1ccc(Nc2ncnc3c2nc2n3CCCCC2)cc1	n	85	n	n	u
O=C(C1COc2ccccc2O1)N1CCN(c2nc3ccc(F)cc3s2)CC1 (stereo not given)	n	n	n	n	u
Cc1nn(C)c2c1c(C(F)(F)F)cc(=O)n2CC(=O)N1CCCCC1C (stereo not given)	n	80	n	n	n
COc1ccc2c(c1)c(C1=C(c3c[nH]c4ccccc34)C(=O)NC1=O)cn2CCCN(C)C	14µM	x	n	n	n
CC(NC(=O)CCCn1c(=O)c2cccn2c2cccnc21)c1ccccc1 (stereo not given)	89µM	n	n	n	n
Cc1c(C(=O)N2CCC(C(=O)Nc3ccc(F)c(Cl)c3)CC2)sc2nc[nH]c(=O)c12	n	n	n	n	n
COc1ccc(NC(=O)CC(C)S(=O)(=O)c2ccc3c(c2)NC(=O)CO3)cc1OC (stereo not given)	n	n	n	n	n
Cc1cc2c(s1)Nc1ccccc1N=C2N1CCN(C)CC1	u	n	n	u	n
COc1ccc2c(CNCCc3ccco3)c(C(=O)O)n(Cc3ccc(F)cc3)c2c1	n	n	n	n	n
CCCCCN=C(N)NN=Cc1c[nH]c2ccc(OC)cc12	n	x	n	n	n
Cc1cccc(N2CCN(C(=O)c3c(C)oc4ncnc(N5CCCCC5)c34)CC2)c1C	n	85	n	n	u
O=C(CSc1cn(CCNC(=O)c2cccc(C(F)(F)F)c2)c2ccccc12)Nc1ccc2c(c1)OCCO2	n	112	n	n	u
CC(=O)c1[nH]c(C)c(C(=O)NCc2ccc(Cl)cc2)c1C	n	n	n	n	15.8µM
CC1CCc2nc3ncn(Cc4ccc(Cl)cc4)c(=O)c3cc2C1 (stereo not given)	u	n	n	3.2µM	n
CCNC(=O)c1ccc2c(c1)sc1nc(-c3cccc(OC)c3)cn12	u	n	n	u	n
c1ccc2c(-c3cnn4cc(-c5ccc(N6CCNCC6)cc5)cnc34)ccnc2c1	56µM!	x	23µM	u	n
CC(C)C(=O)Nc1cccc(C(=O)Nc2nnc(CC(C)(C)C)s2)c1	n	62	n	n[11.5 µM]	u
Cc1cc(C)c(NC(=O)CSc2nc(=O)n(Cc3cccnc3)c3c2CCC3)c(C)c1	n	n	n	n	n
SMILES	NTMT1 inh	GPR32 ag	SKOV3 invasion	HTT-AS act	HTT promoter inh
COc1ccc2c(CNC3CCC(C)CC3)c(C(=O)O)n(Cc3ccc(F)cc3)c2c1 (stereo not given)	n	91.1	n	n	n
O=S(=O)(NCC(Nc1ccc(Cl)cc1)c1ccccc1)c1ccccc1 (stereo not given)	n	108.7	n	n	u
Cc1cc(C)cc(NC(=O)N2CCC(N3CCCCC3)CC2)c1	89.1µM	n	n	n	n
Nc1nc(Nc2ccc3c(c2)CCC(N2CCCC2)CC3)nn1-c1cc2c(nn1)-c1ccccc1CCC2 (stereo not given)	39.8µM	x	x	x	x
CCCCNc1ncc2c(-c3ccc(CN4CCN(C)CC4)cc3)cn(C3CCC(O)CC3)c2n1 (stereo not given)	79µM!	x	x	x	x
CCCOc1ccc(-c2nonc2NC(=O)c2oc3ccc(C)cc3c2C)cc1OCCC	n	n	n	n	n
CCOc1ccc(CCNC(=O)c2ccc3nc(CC)c(CC)nc3c2)cc1	n	n	n	n	n
CCOC(=O)c1cc2c(=O)n3ccccc3nc2n(CCOC)c1=NC(=O)C(C)(C)Oc1ccc(Cl)cc1	n	n	n	n	n
